Data as given in PubChem BioAssay.
For some assays here: Results with a measured potency or affinity are listed apart. The source made the active and inactive calls. Unless noted, how the calls were made is not given here.

Each compound was assayed against Protein kinase 7 (PK7), Plasmodium falciparum 3D7 (PF3D7_0213400) (UniProt Q7YTF7) (assay: inhibition of Plasmodium PK7 catalytic activity – biochemical, TCAMS antimalarial set, Kinase-Glo luminescence (AID 1159587)). Details: recombinant PfPK7, Kinase-Glo ATP depletion luminescence.
Sequence of Protein kinase 7 (PK7), Plasmodium falciparum 3D7 (PF3D7_0213400) (Q7YTF7 1-343): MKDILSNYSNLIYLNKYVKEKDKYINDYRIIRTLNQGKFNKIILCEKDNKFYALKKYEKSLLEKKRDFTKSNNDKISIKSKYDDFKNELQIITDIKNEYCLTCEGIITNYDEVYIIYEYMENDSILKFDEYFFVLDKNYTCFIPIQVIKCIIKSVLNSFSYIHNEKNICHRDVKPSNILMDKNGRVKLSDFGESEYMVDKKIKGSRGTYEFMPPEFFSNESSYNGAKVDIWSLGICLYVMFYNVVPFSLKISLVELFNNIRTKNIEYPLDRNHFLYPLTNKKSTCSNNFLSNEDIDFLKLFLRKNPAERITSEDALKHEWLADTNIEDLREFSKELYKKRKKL

outcome, inactive:
Cc1[nH]c(C)c(-c2ccc(OCCCc3ccccn3)cc2)c(=O)c1Br, Cc1ccc2[nH]c3c(NCCN(C)C)ncnc3c2c1, Cc1cccc2[nH]c(-c3ccc(-c4cccc(NC(=O)c5cccc(C(N)=O)c5)c4)cc3)nc12, Cc1cccc(C)c1OC(=O)[C@@H](C)[C@@H](O)C1(Sc2ccccc2)CCN(C)CC1, N#Cc1ccc(-c2ccc(C(=O)NCC3CCN(CCN4CCC(c5ccc6c(c5OCC(N)=O)CCCC6)CC4)CC3)cc2)cc1, Cc1ccc(CN2CCCCC(NC(=O)c3cc4ccccc4s3)C2)cc1 (stereo not given), CCCN(CCC)CCOc1ccc(C(O)(C#CC(O)(c2ccc(OCCN(CCC)CCC)cc2)c2cccc(Cl)c2)c2cccc(Cl)c2)cc1 (stereo not given), CC(C#N)Cc1ccc(-c2cnc(N)c3cc(-c4ccnc(N)n4)ccc23)cc1 (stereo not given), O=C(/C=C/c1ccc(C(F)(F)F)cc1)NCCCCCN1CCN(C(=O)Nc2ccc(F)c(Cl)c2)CC1, O=C(NCC1CCN(CCN2CCc3ccc4c(c3C2)OCO4)CC1)c1ccc(-c2ccc(C(F)(F)F)cc2)cc1, CCNc1cc(C)nc(Nc2ccc(NC(=O)c3ccco3)cc2)n1, CN(C)Cc1cccc(-c2cnc(N)c(-c3nc4ccc(S(C)(=O)=O)cc4[nH]3)c2)c1, O=c1ccc(-c2nc3cc(Cl)c(Cl)cc3n2Cc2ccc(Cl)cc2Cl)c[nH]1, CCc1c(C)nc(-n2nc(C)cc2NC(=O)c2cccc3ccccc23)[nH]c1=O, COc1ccc2c(=O)c3ccc(OC)cc3[nH]c2c1, NS(=O)(=O)c1ccccc1Nc1nc(Nc2ccc(N3CCOCC3)cc2)nc2c1CCC2, Nc1nonc1-c1nc2c(-c3cccc(Cl)c3)nccc2n1CCCNC(=O)Cc1ccc(Cl)cc1, Cc1ccc(O)c(C(=O)c2cnc3c(c2)c(-c2ccc(F)cc2)c(C#N)c(=O)n3C)c1, Cc1noc(C)c1-c1cccc(CNCc2ccc(-c3ccc(-c4nc5ccc(C(F)(F)F)cc5[nH]4)s3)cc2)c1, COc1ccc2nccc(N3CCC(O)(CCNCc4ccc5c(n4)NC(=O)CO5)CC3)c2n1, COc1ccc(NC(=O)[C@H](Cc2ccccc2)Nc2cc(C)nc(NCCN3CCCC3)n2)cc1, CCOc1cc2ncnc(Nc3cc(Cl)c(Cl)c(Cl)c3)c2cc1OCC, Cc1cccc(Nc2nccc(NCC(O)c3ccc(C(F)(F)F)cc3)n2)c1 (stereo not given), Cn1cncc1C(=O)Nc1cccc(-c2ccc(-c3nc4ccccc4[nH]3)cc2)c1, CCN(CC)CC(O)Cc1c2ccc([N+](=O)[O-])cc2nc2cc(OC)c(OC)cc12 (stereo not given), O=C(Nc1ccccc1F)NC1CCN(c2ccnc(Nc3ccc(F)cc3)n2)C1 (stereo not given), O=C(NCCN1CCN(S(=O)(=O)c2ccc(OC3CCNCC3)c(Br)c2)CC1)c1ccc(Cl)c(Cl)c1, O=C(/C=C/c1ccc(Cl)c(Cl)c1)NCCCCCCN1CCCN(C(=O)Nc2ccc(Cl)c(C(F)(F)F)c2)CC1, C[C@@H](Oc1cc(-n2cnc3ccc(OCC4CCN(S(C)(=O)=O)CC4)cc32)sc1C(N)=O)c1ccccc1C(F)(F)F, c1cc(CNCC2CCCO2)cc(-c2ccc(-c3nc4ccccc4[nH]3)s2)c1 (stereo not given), COC(=O)c1cccc(CNCc2ccc(-c3ccc(-c4nc5c(C)cccc5[nH]4)s3)cc2)c1, COc1ccc(NC(=O)NC2CCN(CCCOc3cc(C)nc4ccccc34)CC2)cc1OC, COc1cccc(NC(=O)c2ccc(NCCCN3CCC(C)CC3)c([N+](=O)[O-])c2)c1, Nc1c2ccccc2nc2cc(Cl)ccc12, COc1ccc2nccc(N3CCC(CCNCc4ccc5c(n4)NC(=O)CO5)CC3)c2n1, Cc1cc(N(C)C)nc(Nc2ccc(NC(=O)c3ccccc3C)cc2)n1, CN1CCN(c2cc(NC(=O)c3ccc(-c4ccc(Cl)cc4)cc3)ccc2Cl)CC1, Oc1ccc(CCNc2nc(N/N=C/C=C/c3ccc(Cl)cc3)nc(N3CCNCC3)n2)cc1, COc1ccc2nccc(N3CCC(SCCNCc4cc5c(cn4)OCCO5)C3)c2n1 (stereo not given), COc1ccc2nccc([C@@H](O)CN3CCC(NCc4ccc5c(c4)NC(=O)CO5)CC3)c2c1

What follows are compounds tested against Calcium-dependent protein kinase 4 (Plasmodium falciparum (isolate 3D7)) (UniProt Q8IBS5) (assay: PfCDPK4 kinase inhibitors, biochemical, TCAMS library (AID 1159588; cut-off not given, nearly all actives have IC50 up to about 0.91 µM)). Details: recombinant PfCDPK4, Kinase-Glo ATP depletion luminescence.
Sequence of Calcium-dependent protein kinase 4 (Plasmodium falciparum (isolate 3D7)) (Q8IBS5 whole entry, looked up): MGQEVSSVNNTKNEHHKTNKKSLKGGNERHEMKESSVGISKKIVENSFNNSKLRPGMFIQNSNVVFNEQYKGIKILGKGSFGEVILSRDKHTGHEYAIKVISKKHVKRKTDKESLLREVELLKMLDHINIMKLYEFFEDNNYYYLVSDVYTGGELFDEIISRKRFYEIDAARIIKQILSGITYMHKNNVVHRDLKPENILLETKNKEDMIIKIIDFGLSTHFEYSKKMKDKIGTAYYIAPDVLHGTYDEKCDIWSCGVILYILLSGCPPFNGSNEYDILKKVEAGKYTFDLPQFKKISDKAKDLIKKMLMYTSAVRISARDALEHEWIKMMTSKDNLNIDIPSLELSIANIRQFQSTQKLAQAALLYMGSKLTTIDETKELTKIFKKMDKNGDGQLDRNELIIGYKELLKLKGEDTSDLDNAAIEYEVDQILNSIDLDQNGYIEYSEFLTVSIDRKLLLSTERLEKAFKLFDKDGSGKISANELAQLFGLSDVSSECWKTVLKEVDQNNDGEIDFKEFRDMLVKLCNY

outcome, inactive:
Cc1[nH]c(C)c(-c2ccc(OCCCc3ccccn3)cc2)c(=O)c1Br, Cc1ccc2[nH]c3c(NCCN(C)C)ncnc3c2c1, Cc1cccc2[nH]c(-c3ccc(-c4cccc(NC(=O)c5cccc(C(N)=O)c5)c4)cc3)nc12, Cc1cccc(C)c1OC(=O)[C@@H](C)[C@@H](O)C1(Sc2ccccc2)CCN(C)CC1, N#Cc1ccc(-c2ccc(C(=O)NCC3CCN(CCN4CCC(c5ccc6c(c5OCC(N)=O)CCCC6)CC4)CC3)cc2)cc1, Cc1ccc(CN2CCCCC(NC(=O)c3cc4ccccc4s3)C2)cc1 (stereo not given), CCCN(CCC)CCOc1ccc(C(O)(C#CC(O)(c2ccc(OCCN(CCC)CCC)cc2)c2cccc(Cl)c2)c2cccc(Cl)c2)cc1 (stereo not given), CC(C#N)Cc1ccc(-c2cnc(N)c3cc(-c4ccnc(N)n4)ccc23)cc1 (stereo not given), O=C(/C=C/c1ccc(C(F)(F)F)cc1)NCCCCCN1CCN(C(=O)Nc2ccc(F)c(Cl)c2)CC1, O=C(NCC1CCN(CCN2CCc3ccc4c(c3C2)OCO4)CC1)c1ccc(-c2ccc(C(F)(F)F)cc2)cc1, CCNc1cc(C)nc(Nc2ccc(NC(=O)c3ccco3)cc2)n1, CN(C)Cc1cccc(-c2cnc(N)c(-c3nc4ccc(S(C)(=O)=O)cc4[nH]3)c2)c1, O=c1ccc(-c2nc3cc(Cl)c(Cl)cc3n2Cc2ccc(Cl)cc2Cl)c[nH]1, CCc1c(C)nc(-n2nc(C)cc2NC(=O)c2cccc3ccccc23)[nH]c1=O, COc1ccc2c(=O)c3ccc(OC)cc3[nH]c2c1, NS(=O)(=O)c1ccccc1Nc1nc(Nc2ccc(N3CCOCC3)cc2)nc2c1CCC2, Nc1nonc1-c1nc2c(-c3cccc(Cl)c3)nccc2n1CCCNC(=O)Cc1ccc(Cl)cc1, Cc1ccc(O)c(C(=O)c2cnc3c(c2)c(-c2ccc(F)cc2)c(C#N)c(=O)n3C)c1, Cc1noc(C)c1-c1cccc(CNCc2ccc(-c3ccc(-c4nc5ccc(C(F)(F)F)cc5[nH]4)s3)cc2)c1, COc1ccc2nccc(N3CCC(O)(CCNCc4ccc5c(n4)NC(=O)CO5)CC3)c2n1, COc1ccc(NC(=O)[C@H](Cc2ccccc2)Nc2cc(C)nc(NCCN3CCCC3)n2)cc1, CCOc1cc2ncnc(Nc3cc(Cl)c(Cl)c(Cl)c3)c2cc1OCC, Cc1cccc(Nc2nccc(NCC(O)c3ccc(C(F)(F)F)cc3)n2)c1 (stereo not given), Cn1cncc1C(=O)Nc1cccc(-c2ccc(-c3nc4ccccc4[nH]3)cc2)c1, CCN(CC)CC(O)Cc1c2ccc([N+](=O)[O-])cc2nc2cc(OC)c(OC)cc12 (stereo not given), O=C(Nc1ccccc1F)NC1CCN(c2ccnc(Nc3ccc(F)cc3)n2)C1 (stereo not given), O=C(NCCN1CCN(S(=O)(=O)c2ccc(OC3CCNCC3)c(Br)c2)CC1)c1ccc(Cl)c(Cl)c1, O=C(/C=C/c1ccc(Cl)c(Cl)c1)NCCCCCCN1CCCN(C(=O)Nc2ccc(Cl)c(C(F)(F)F)c2)CC1, C[C@@H](Oc1cc(-n2cnc3ccc(OCC4CCN(S(C)(=O)=O)CC4)cc32)sc1C(N)=O)c1ccccc1C(F)(F)F, c1cc(CNCC2CCCO2)cc(-c2ccc(-c3nc4ccccc4[nH]3)s2)c1 (stereo not given), COC(=O)c1cccc(CNCc2ccc(-c3ccc(-c4nc5c(C)cccc5[nH]4)s3)cc2)c1, COc1ccc(NC(=O)NC2CCN(CCCOc3cc(C)nc4ccccc34)CC2)cc1OC, COc1cccc(NC(=O)c2ccc(NCCCN3CCC(C)CC3)c([N+](=O)[O-])c2)c1, Nc1c2ccccc2nc2cc(Cl)ccc12, COc1ccc2nccc(N3CCC(CCNCc4ccc5c(n4)NC(=O)CO5)CC3)c2n1, Cc1cc(N(C)C)nc(Nc2ccc(NC(=O)c3ccccc3C)cc2)n1, CN1CCN(c2cc(NC(=O)c3ccc(-c4ccc(Cl)cc4)cc3)ccc2Cl)CC1, Oc1ccc(CCNc2nc(N/N=C/C=C/c3ccc(Cl)cc3)nc(N3CCNCC3)n2)cc1, COc1ccc2nccc(N3CCC(SCCNCc4cc5c(cn4)OCCO5)C3)c2n1 (stereo not given), COc1ccc2nccc([C@@H](O)CN3CCC(NCc4ccc5c(c4)NC(=O)CO5)CC3)c2c1
